Results filed as inconclusive are left out. A number with no mark means an inactive call. The source made the active and inactive calls. The call rests on the fitted dose curve; in most records, active means well fitted curve in the direction sought with a large enough effect; inconclusive means small, poorly fitted or top-dose-only effect, or another doubt; inactive means no such curve, though single readings can be large; an effect the other way counts as inactive or inconclusive.

Assay [1] deals with UISO. The experiment in a line: qHTS assay to identify novel small-molecules to repurpose for Merkel cell carcinoma treatment (AID 1296009). Further: nearly all actives have a fitted effect of over 60% in size. Conditions: MCC and control cell lines, CellTiter-Glo viability, 72 h; series mostly up to 46 µM. The method in brief:
(§1)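 CellTiter-Glo luminescence after 72 hr compound exposure at 37 degree celsius gave cell viability. Libraries NPC and MIPE were run as 8- and 11-point dose responses; RLUs normalized to DMSO (negative) and no-cell (cytotoxicity) controls.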
On the technique in general: qHTS replaces the single test concentration by a dilution series.

The test system of assay [2] is WaGa. The description is as above. To be noted: MCC and control cell lines, CellTiter-Glo viability, 72 h; series mostly up to 46 µM. The method in brief:
as §1
In general terms: In ATP-based viability assays light output follows the ATP content of the culture.

Assay [3] deals with C33A. Kind of assay: Primary qHTS to identify gynecologic anti-cancer compounds using libraries of approved drugs and bioactive compounds (AID 1345084). Further: nearly all actives have a fitted effect of over 55% in size. To be noted: Gynecologic cancer cell panel viability, ATPlite luminescence, 48 h; series mostly up to 57.5 µM. In short, it runs like this:
(§2)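 In this quantitative HTS, cell killing is estimated from loss of ATP-dependent luciferase light. Cells see five compound concentrations over a 48 h exposure.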

In assay [4] the test system is CAOV3. Described as above. Conditions: Gynecologic cancer cell panel viability, ATPlite luminescence, 48 h; series mostly up to 57.5 µM. The method in brief: as §2
For assay [5], the system named is CASKI. Described as above. To be noted: Gynecologic cancer cell panel viability, ATPlite luminescence, 48 h; series mostly up to 57.5 µM. In short, it runs like this: as §2
In assay [6] the test system is Es-2. The description is as above. Conditions: Gynecologic cancer cell panel viability, ATPlite luminescence, 48 h; series mostly up to 57.5 µM. In short, it runs like this: as §2
Assay [7] has as its system HeLa. The assay is described as above. To be noted: Gynecologic cancer cell panel viability, ATPlite luminescence, 48 h; series mostly up to 57.5 µM. The method in brief: as §2
Assay [8] relates to Hek293T. The assay is described as above. To be noted: Gynecologic cancer cell panel viability, ATPlite luminescence, 48 h, control line for the selectivity index; series mostly up to 57.5 µM. The method in brief:
as §2

Assay [9] relates to JEG-3. Described as above. To be noted: Gynecologic cancer cell panel viability, ATPlite luminescence, 48 h; series mostly up to 57.5 µM. In short, it runs like this: as §2
On the % scale 0 is the no-effect control and ±100 the full control effect; potency means the concentration at half of the fitted maximal effect.

With `CN1C(=O)CC[C@H]1c1cccnc1`, the Potency entry in [1], in assay [2], in assay [3], in assay [4], in assay [5] and in [6] was “inactive” throughout. Besides, the Potency entry in [7], in assay [8] and in assay [9] was “inactive” each time.

Regarding `Cc1nc2c([nH]1)c(=O)n(C)c(=O)n2Cc1ccco1`, the Potency entry in assay [1], in assay [2], in [3], in assay [4], in [5] and in assay [6] was “inactive” throughout. In addition, the Potency result in assay [7], in [8] and in assay [9] was “inactive” throughout.

In the case of `CN1CCN(CC(=O)N2c3ccccc3C(=O)Nc3cccnc32)CC1`, the activity change, negative = cytotoxicity in assay [1] was 0.833% [at 4.84 µM]; in [2], 4.82% [at 4.84 µM]; in assay [3] it was -17.4% [at 6.55 µM]; in [4] it was 6.09% [at 6.55 µM]; in [5] it was 7.9% [at 6.55 µM]; in assay [6], 2.19% [at 6.55 µM]. Moreover, the activity change, negative = cytotoxicity was 1.94% [at 6.55 µM] in [7], 3.74% [at 6.55 µM] in assay [8] and -2.67% [at 6.55 µM] in assay [9].

Take `O=C(O)CN(CCOCCOCCN(CC(=O)O)CC(=O)O)CC(=O)O`: the activity change, negative = cytotoxicity in [1] was 21.4% [at 0.597 µM]; in assay [2] it was 12.3% [at 0.597 µM]; in [3] it was 11.2% [at 0.462 µM]; in [4] it was 7.4% [at 0.462 µM]; in assay [5], 2.67% [at 0.462 µM]; in assay [6], -1.06% [at 0.462 µM]. Moreover, the activity change, negative = cytotoxicity in [7] is 11.5% [at 0.462 µM]; in assay [8], -0.823% [at 0.462 µM]; in assay [9], -5.11% [at 0.462 µM].

As for `CCn1cc(C(=O)O)c(=O)c2cc3c(cc21)OCO3`, the Potency entry in assay [1], in assay [2], in assay [3], in assay [4], in assay [5] and in [6] was “inactive” each time. In addition, the Potency entry in [7], in assay [8] and in [9] was “inactive” in each case.

Consider `CCCOc1ccccc1-c1nc2n[nH]nc2c(=O)[nH]1`, for which the Potency result in [1], in assay [2], in assay [3], in assay [4], in assay [5] and in assay [6] was “inactive” in each case. The Potency result in assay [7], in [8] and in assay [9] was “inactive” in each case.

For `O=C(CCCN1CCC(O)(c2cccc(C(F)(F)F)c2)CC1)c1ccc(F)cc1`, the Potency result in assay [1], in assay [2], in [3], in [4], in assay [5] and in assay [6] was “inactive” throughout. Further, the Potency result in assay [7], in assay [8] and in [9] was “inactive” throughout.

With `CN(C)CCOC(=O)COc1ccc(Cl)cc1`, the Potency entry in assay [1], in assay [2], in [3], in assay [4], in assay [5] and in assay [6] was “inactive” in each case. The Potency entry in [7], in [8] and in assay [9] was “inactive” throughout.

Take `CN1CCN(C2=Nc3ccccc3Oc3ccc(Cl)cc32)CC1`: the Potency result in [1], in [2], in [3], in [4], in [5] and in assay [6] was “inactive” throughout. In addition, the Potency entry in [7], in [8] and in [9] was “inactive” each time.

Consider `CCN(CC)CCNC(=O)c1ccc(NC(C)=O)cc1`, for which the Potency entry in assay [1], in [3], in [4], in assay [5], in [6] and in assay [7] was “inactive” each time. For the same compound, the Potency entry in assay [8] and in [9] was “inactive” each time.

`O=C(CCNNC(=O)c1ccncc1)NCc1ccccc1`: the Potency entry in assay [1], in [3], in [4], in assay [5], in assay [6] and in assay [7] was “inactive” throughout. Moreover, the Potency result in assay [8] and in assay [9] was “inactive” in each case.

Consider `CCCN(CCC)CCc1cccc2c1CC(=O)N2`, for which the Potency entry in assay [1], in [2], in assay [3], in assay [5], in assay [6] and in assay [7] was “inactive” each time. Moreover, the Potency result in assay [8] and in [9] was “inactive” each time.

As to `C[C@H](CS)C(=O)N1CCC[C@H]1C(=O)O`, the Potency entry in [1], in assay [2], in assay [3], in assay [4], in assay [5] and in assay [6] was “inactive” each time. Besides, the Potency entry in [7], in assay [8] and in assay [9] was “inactive” in each case.

In the case of `CN1C[C@H](C(=O)N[C@]2(C)O[C@@]3(O)[C@@H]4CCCN4C(=O)[C@H](Cc4ccccc4)N3C2=O)C[C@@H]2c3cccc4[nH]cc(c34)C[C@H]21`, the Potency entry in assay [1], in assay [2], in assay [4], in assay [5], in assay [6] and in assay [7] was “inactive” each time. For the same compound, the Potency result in assay [8] and in assay [9] was “inactive” throughout.

Consider `C[n+]1cc2c3c(ccc2c2ccc4cc5c(cc4c21)OCO5)OCO3`, for which the Potency was 1.3 µM (active) in assay [1]; 1.03 µM (active) in assay [2]; 2 µM (active) in [3]; 8.91 µM (active) in assay [6]; 8.91 µM (active) in assay [7]; 8.91 µM (active) in [8].

`N[C@@H](COP(=O)(O)O)C(=O)O`: the Potency result in assay [1], in assay [2], in [3], in assay [4], in [5] and in assay [6] was “inactive” in each case. Further, the Potency entry in assay [7], in assay [8] and in assay [9] was “inactive” in each case.

Consider `CN(C)CC/C=C1\c2ccccc2COc2ccccc21`, for which the Potency entry in assay [1], in assay [2], in [3], in assay [4], in assay [6] and in assay [8] was “inactive” in each case. Besides, the Potency result in assay [9] is “inactive”.

For the compound `CN(C)C(=O)Oc1cccc([N+](C)(C)C)c1`, the Potency entry in assay [1], in assay [2], in assay [3], in [5], in assay [6] and in [7] was “inactive” each time. Also, the Potency entry in assay [8] and in assay [9] was “inactive” each time.

As for `CN(C(=O)CCCOc1ccc2[nH]c(=O)ccc2c1)C1CCCCC1`, the Potency result in assay [1], in assay [2], in [3], in assay [4], in assay [5] and in [6] was “inactive” each time. Moreover, the Potency entry in assay [7], in assay [8] and in assay [9] was “inactive” in each case.

In the case of `Cc1nc2sccn2c(=O)c1CCN1CCC(=C(c2ccc(F)cc2)c2ccc(F)cc2)CC1`, the Potency entry in assay [1], in [3], in [4], in [5], in assay [6] and in assay [7] was “inactive” in each case. The Potency result in [8] and in assay [9] was “inactive” throughout.

Take `Cc1nc2ccccn2c(=O)c1CCN1CCC(C(=O)c2ccc(F)cc2)CC1`: the Potency entry in [1], in [3], in [4], in assay [5], in assay [6] and in assay [7] was “inactive” throughout. Further, the Potency result in assay [8] and in assay [9] was “inactive” each time.

As to `NS(=O)(=O)c1cc2c(cc1Cl)NC(C1CC3C=CC1C3)NS2(=O)=O` (stereo unspecified), the Potency entry in assay [1], in [2], in [3], in assay [4], in [5] and in assay [6] was “inactive” in each case. Further, the Potency entry in assay [7], in assay [8] and in assay [9] was “inactive” throughout.

(Values after PubChem BioAssay (NCATS).)
